Data from PubChem BioAssay (NCI).
The panel holds about 83,000 compounds, 20% with a hit somewhere; the sample as a whole holds those more often.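 Note: values are percent growth. 100 is the growth of untreated cells, values between 100 and 0 indicate rising inhibition; between -100 and 0 indicates cell death.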 Activity calls are given as the source filed them.

test system: SNB-19 CNS; assay: NCI-60 one-dose screen, 48 h (100 = growth as untreated, 0 = no growth, -100 = all killed); conditions: 10 µM
Procedure: Growth inhibition of the SNB-19 human tumor cell line is measured as a screen for anti-cancer activity. Cells are grown in 96 well plates and exposed to the test compound for 48 hours. Compounds are tested at a single concentration, which is 10^-5 M for most compounds. The reported endpoint is percent growth (GI% or GIPRCNT), where numbers from 0 - 100% represent growth inhibition, and numbers from -100% - 0 represent cell death. For example, a value of 40 represents 60% growth inhibition. A value of 0 means no net growth occurred over the course of the experiment. A value of -40 indicates 40% of cells at the beginning of the experiment died by the end of the experiment. A value of -100 means all cells are dead at the end of the experiment.
NCI-60 Human Tumor Cell Lines Screen was performed using the standard one-dose NCI protocol, which is described in more detail at https://dtp.cancer.gov/discovery_development/nci-60/default.htm.
Compounds with GIPRCNT values below 10 were considered active. Activity score was based on GIPRCNT using the following formula: […]
Score is 0 for GIPRCNT values of 100 or above, 50 for GIPRCNT values of 0, and 100 for GIPRCNT values of -100.

Row | Structure (SMILES) | growth
1 | COc1cc(C)ccc1C(=O)c1ccc(C)cc1OC | 43.4% (inactive)
2 | COc1cc(Cl)cc(-c2nn(-c3cccc(NC(=O)Nc4ccc(Cl)c(Cl)c4)c3)cc2-c2ccncc2)c1 | 17.8% (inactive)
3 | Clc1ccc(-c2cn(-c3ccccc3)c(-c3ccccc3)n2)c(Cl)c1 | 43.7% (inactive)
4 | O=c1oc2cc(OS(=O)(=O)c3ccccc3)ccc2c2c1CCCCC2 | 77% (inactive)
5 | COc1ccc2nc3ccccc3c(NCCNCC(C)O)c2c1 (stereo not given) | 0.0735% (active)
6 | CCC1(C(C)C)NC(=O)NC1=O (stereo not given) | 101% (inactive)
7 | COc1cc(-c2nc(-c3nnc(-c4ccccc4Cl)o3)c3ccccn23)cc(OC)c1OC | 101% (inactive)
8 | COc1ccc(/C=C2/CN(C(=O)c3ccccc3F)C/C(=C\c3ccc(OC)cc3)C2=O)cc1 | 77% (inactive)
9 | COc1ccc(CN2CCC(N3CCCC3=O)c3cc(Cl)ccc32)cc1 (stereo not given) | 99.5% (inactive)
10 | CN(C)N=Nc1nn(C(=O)Nc2ccc(Cc3ccccc3)cc2)c2ccccc12 | 64% (inactive)
11 | CC[C@H]1CCC/C=C/[C@@H]2C[C@H](O)C[C@H]2[C@H](O)/C=C/C(=O)O1 | 29.7% (inactive)
12 | COC(=O)[C@@H]1[C@H](O)[C@H](C)[C@H](O)[C@@](C)(O)/C=C\C=C(C)C(=O)Nc2c(C)c(OC(C)=O)c3c(c2O)C(=O)C(C)=C2OCOC(=C23)C(C)=C[C@@](C)(O)[C@H](O)[C@@H](C)[C@H]1OC(C)=O | 112% (inactive)
13 | COc1cc(NC(=O)CSc2nc3ccccc3c(=O)n2CCc2ccccc2)cc(OC)c1OC | 27% (inactive)
14 | O=S(=O)(NCCNc1nccc(-c2c(-c3ccc(F)cc3)nc3sccn23)n1)c1ccc2ccccc2c1 | 105% (inactive)
15 | CCOC(=O)N1C/C(=C/c2ccc(Cl)cc2)C(=O)/C(=C/c2ccc(Cl)cc2)C1 | 77.3% (inactive)
16 | O=C(Nc1cccc(Cl)c1)Nc1nccs1 | 83.4% (inactive)
17 | Nc1ccc2c(c1)Cc1cc(N)c(Br)cc1-2 | 114% (inactive)
18 | CC(C)N(CCNc1nc(C(Cl)(Cl)Cl)nc2cc(Cl)ccc12)C(C)C | 22.9% (inactive)
19 | Cc1cc2ccccc2nc1-c1ccccc1F | 110% (inactive)
20 | CCN(CC)CCC(CNc1c(C)cnc2cc(Cl)ccc12)c1ccc(Cl)cc1 (stereo not given) | 68.1% (inactive)

Row | Structure (SMILES) | growth
21 | CS(=O)(=O)Nc1cccc(-c2cc(-c3ccccc3Cl)c(C#N)c(N)n2)c1 | 49% (inactive)
22 | N#CCCN1C/C(=C/c2ccc(Br)cc2)C(=O)/C(=C/c2ccc(Br)cc2)C1 | -46.6% (active)
23 | COc1cc(-c2nc(-c3nnc(-c4ccc(F)c(Cl)c4)o3)c3ccccn23)cc(OC)c1OC | 4.53% (active)
24 | COc1cc(-c2cc(/C=C3\C(=O)Nc4ccc(Cl)cc43)[nH]n2)cc(OC)c1OC | 49.9% (inactive)
25 | O=C(Nc1ccccc1)Nc1cccc(-n2cc(-c3ccncc3)c(-c3ccc(O)c(Cl)c3)n2)c1 | 77.2% (inactive)
26 | O=C(Nc1ccc(Cl)c([N+](=O)[O-])c1)Nc1nc2ccccc2s1 | 84.2% (inactive)
27 | COc1ccc(-c2cc(/C=C3\C(=O)Nc4ccc(Cl)cc43)[nH]n2)cc1OC | 90.9% (inactive)
28 | CN(C)c1ccc(-c2cc(-c3cccc(NS(C)(=O)=O)c3)nc(N)c2C#N)cc1 | 43.3% (inactive)
29 | O=S(=O)(NCCCNc1nccc(-c2c(-c3ccc(F)cc3)nc3sccn23)n1)c1ccc2ccccc2c1 | 82.4% (inactive)
30 | Clc1ccc(Nc2ccnc(NCCCNc3ccnc4cc(Cl)ccc34)n2)cc1 | 4.15% (active)
31 | Cn1c(N)c(N=Nc2ccc(S(=O)(=O)Nc3nccs3)cc2)c(=O)n(C)c1=O | 104% (inactive)
32 | COc1cccc(C2C3=C(COC3=O)N(CCO)c3cc(OC)ccc32)c1 (stereo not given) | 33.3% (inactive)
33 | CC1CC(=O)OC(C)C1 (stereo not given) | 116% (inactive)
34 | COc1ccccc1CNCCCN1C(=O)c2ccc3c4c(ccc(c24)C1=O)C(=O)N(CCCN)C3=O | -5.76% (active)
35 | CSc1nn(-c2ccccc2)c2ncnc(Oc3ccc(C)cc3)c12 | 102% (inactive)
36 | Nc1ncnc2[nH]c(=O)[nH]c12 | 97.5% (inactive)
37 | O=C1OCC2=C1C(c1cccc(Br)c1)c1cc3c(cc1N2CCO)CCC3 (stereo not given) | 28.8% (inactive)
38 | CCN1Cc2c(/C=C/c3ccccc3)nc3ccc(OC)cc3c2N(c2cccc(Cl)c2)C1 | 93.3% (inactive)
39 | COc1cc(/C(=C2/O[C@@H]([C@H]3COC(C)(C)O3)[C@H]3OC(C)(C)O[C@@H]23)c2ccc3ccccc3c2)cc(OC)c1OC | 29% (inactive)
40 | COc1ccc(NC2=NC(C)(CO)CS2)cc1 (stereo not given) | 103% (inactive)
